The values that follow come from the supplement of paper PMC6522484.

± gives the standard deviation of the averaged measurements.

The test system of experiment [1] is DLD1. Briefly: cell viability (CellTiter-Glo) relative to plate median (fraction of plate median); higher = more viable cells. The settings on record: 5 µM; treatment time 24 h; reporter: 7TFP. In outline: (§1)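 Two independent replicates were averaged for each reported value. Library compounds were applied at a final 5 µM for 24 h to colorectal cancer cell lines stably expressing lentiviral TCF/Wnt firefly luciferase reporters. Firefly luciferase or CellTiterGlo luminescence from each well was normalised to the plate median.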
On the technique in general: Cellular ATP, detected with luciferase, serves as a proxy for viable cell number.

The test system of another experiment is HCT116. Described as above. The settings on record: 5 µM; treatment time 24 h; reporter: TCF4/Wnt. In outline:
as §1

Experiment [2] concerns SW480. The experiment is described as above. The settings on record: 5 µM; treatment time 24 h; reporter: 7TFP. A digest of the protocol:
as §1

Experiment [3] relates to DLD1. Briefly: TCF/Wnt firefly luciferase reporter signal relative to plate median (fraction of plate median); higher = higher Wnt reporter signal. The settings on record: 5 µM; treatment time 24 h; reporter: 7TFP. In outline: as §1
A general note: In a reporter assay the amount or activity of a reporter protein is the signal.

Experiment [4] relates to SW480. The experiment is described as above. The settings on record: 5 µM; treatment time 24 h; reporter: 7TFP. In outline:
as §1

For the molecule `CO[C@H]1/C=C/O[C@@]2(C)Oc3c(C)c(O)c4c(O)c(c(/C=N/N5CCN(C)CC5)c(O)c4c3C2=O)NC(=O)/C(C)=C\C=C\[C@H](C)[C@H](O)[C@@H](C)[C@@H](O)[C@@H](C)[C@H](OC(C)=O)[C@@H]1C`, the cell viability in the experiment with DLD1 [1] was 1.01 ± 0.064; in the experiment with HCT116 it was 1.07 ± 0.13; in the experiment on SW480 [2] it was 1.05 ± 0.028. The figures for the “TCF/Wnt firefly luciferase reporter signal” value in the experiment with DLD1 [3] and in the experiment with SW480 [4] were 1.01 ± 0.037 and 1.08 ± 0.057, respectively.

`CC(C(=O)O)c1ccc(C(=O)c2cccs2)cc1` (stereo not given): the cell viability worked out at 1.01 ± 0.021 with DLD1 [1], 1.025 ± 0.0071 in the experiment on HCT116 and 1.02 ± 0.014 in the experiment with SW480 [2]. For the same molecule, the “TCF/Wnt firefly luciferase reporter signal” value in the experiment with DLD1 [3] came out at 0.996 ± 0.021; in the experiment on SW480 [4] it was 0.999 ± 0.072.

For the molecule `COc1ccc2c(c1)OC[C@@H](Cc1ccc(OC)c(OC)c1)[C@H]2O`, the cell viability with DLD1 [1] was found to be 1.09 ± 0.078; in the experiment on HCT116, 1.06 ± 0.11; in the experiment on SW480 [2] it was 0.993 ± 0.095. The entries for the “TCF/Wnt firefly luciferase reporter signal” value in the experiment with DLD1 [3] and in the experiment with SW480 [4] were 0.944 ± 0.011 and 0.94 ± 0.018, respectively.

As for `COc1cc(C(N)=O)ccc1O` [4-Hydroxy-3-methoxy-benzoic acid amide, Vanillic acid amide], the cell viability stood at 0.953 ± 0.032 in the experiment on DLD1 [1], 1.125 ± 0.0071 with HCT116 and 1.06 ± 0.014 in the experiment with SW480 [2]. For the same molecule, the “TCF/Wnt firefly luciferase reporter signal” value in the experiment on DLD1 [3] is 1.06 ± 0.086; with SW480 [4] it was 0.942 ± 0.064.

With `COc1ccc(-c2cc(=O)c3c(OC)c(OC)c(OC)c(OC)c3o2)cc1`, the cell viability in the experiment on DLD1 [1] came to 1 ± 0.064; in the experiment on HCT116, 0.932 ± 0.059; in the experiment with SW480 [2] it was 1.05 ± 0.05. Besides, the “TCF/Wnt firefly luciferase reporter signal” value in the experiment with DLD1 [3] came out at 1.13 ± 0.042; in the experiment on SW480 [4], 0.961 ± 0.0028.

Consider `COC(=O)C1=C(C)NC(C)=C(C(=O)OC)C1c1ccccc1[N+](=O)[O-]`, for which the values for the cell viability in the experiment with DLD1 [1], in the experiment on HCT116 and in the experiment on SW480 [2] were 1.05 ± 0.14, 0.995 ± 0.11 and 1.06 ± 0.028, respectively. Also, the “TCF/Wnt firefly luciferase reporter signal” value worked out at 1.04 ± 0.11 in the experiment on DLD1 [3] and 1.06 ± 0.078 in the experiment with SW480 [4].

For `CCSC(=N)N`, the cell viability is 0.954 ± 0.046 in the experiment on DLD1 [1], 0.948 ± 0.073 in the experiment on HCT116 and 0.9995 ± 0.00071 with SW480 [2]. For the same molecule, the “TCF/Wnt firefly luciferase reporter signal” value with DLD1 [3] came to 0.99 ± 0.028; with SW480 [4] it was 0.963 ± 0.031.

As to `CC1(C)O[C@@H]2C[C@H]3[C@@H]4C[C@H](F)C5=CC(=O)C=C[C@]5(C)[C@H]4[C@@H](O)C[C@]3(C)[C@]2(C(=O)CO)O1`, the cell viability stood at 0.996 ± 0.0057 with DLD1 [1], 1.03 ± 0.055 in the experiment with HCT116 and 0.978 ± 0.0042 with SW480 [2]. Also, the “TCF/Wnt firefly luciferase reporter signal” value was determined as 0.928 ± 0.0085 in the experiment with DLD1 [3] and 1.03 ± 0.067 in the experiment with SW480 [4].

For the molecule `COc1ccccc1OCC(O)CO` (stereo not given), the cell viability was 0.953 ± 0.015 in the experiment with DLD1 [1], 1.08 ± 0.05 in the experiment with HCT116 and 1.03 ± 0.052 in the experiment with SW480 [2]. Further, the “TCF/Wnt firefly luciferase reporter signal” value in the experiment with DLD1 [3] was 1.09 ± 0.028; in the experiment with SW480 [4], 1.01 ± 0.095.

Turning to `CC1=CC2C(CC1=O)C(C)=CCC2C(C)C` (stereo not given), the cell viability in the experiment on DLD1 [1] worked out at 0.983 ± 0.095; with HCT116 it was 0.971 ± 0.084; in the experiment with SW480 [2] it was 1 ± 0.012. For the same molecule, the “TCF/Wnt firefly luciferase reporter signal” value with DLD1 [3] turned out to be 0.987 ± 0.1; with SW480 [4], 0.945 ± 0.19.

On to `CCC[C@H](N[C@@H](C)C(=O)N1[C@H](C(=O)O)C[C@@H]2CCCC[C@@H]21)C(=O)OCC`, for which the cell viability in the experiment on DLD1 [1] was 1.03 ± 0.05; with HCT116, 1.08 ± 0.035; in the experiment with SW480 [2], 0.961 ± 0.037. The “TCF/Wnt firefly luciferase reporter signal” value with DLD1 [3] worked out at 0.982 ± 0.025; in the experiment on SW480 [4] it was 1.08 ± 0.078.

For `CC(C)(C)NC[C@H](O)COc1nsnc1N1CCOCC1`, the cell viability is 0.966 ± 0.045 in the experiment with DLD1 [1], 0.992 ± 0.17 in the experiment with HCT116 and 0.9705 ± 0.0092 in the experiment on SW480 [2]. The “TCF/Wnt firefly luciferase reporter signal” value in the experiment on DLD1 [3] is 0.971 ± 0.084; in the experiment on SW480 [4], 1.04 ± 0.042.

Take `Nc1ccc(S(=O)(=O)Nc2nccs2)cc1`: the figures for the cell viability in the experiment with DLD1 [1], with HCT116 and in the experiment with SW480 [2] were 1.01 ± 0.031, 0.911 ± 0.028 and 1.065 ± 0.0071, respectively. Besides, the entries for the “TCF/Wnt firefly luciferase reporter signal” value in the experiment with DLD1 [3] and in the experiment with SW480 [4] were 0.999 ± 0.072 and 1.055 ± 0.0071, respectively.

As to `CCCCC1C(=O)N(c2ccccc2)N(c2ccc(O)cc2)C1=O` (stereo not given), the figures for the cell viability with DLD1 [1], in the experiment on HCT116 and in the experiment with SW480 [2] were 0.923 ± 0.015, 0.873 ± 0.038 and 0.898 ± 0.028, respectively. For the same molecule, the “TCF/Wnt firefly luciferase reporter signal” value with DLD1 [3] is 1.21 ± 0.057; in the experiment on SW480 [4], 1.02 ± 0.05.
